One assay deals with Staphylococcus aureus. The settings on record: Concentration 32 ug.mL-1;; ASSAY_TEST Inhibition of Bacterial Growth; detection method Absorption (OD600); MEDIA CAMHB; plate type 384well; NBS; CORNING #3640; time 18 hr.
For the next assay, the system named is Escherichia coli. The following applies: Concentration 32 ug.mL-1;; ASSAY_TEST Inhibition of Bacterial Growth; detection method Absorption (OD600); MEDIA CAMHB; plate type 384well; NBS; CORNING #3640; time 18 hr.

SMILES strings stand for the structures. Potency and affinity values are given separately.

As usually defined, the Inhibition is the drop in the measured response relative to a control, in per cent. Regarding `COc1ccc(-c2cc3c4nn(CC(=O)NCc5ccccc5Cl)c(=O)n4ccn3n2)cc1`, the Inhibition with Staphylococcus aureus is recorded as 8.73%; with Escherichia coli it was 0.93%.
The corresponding values for `COc1ccccc1Cn1c(=O)c2sccc2n2c(=O)n(Cc3c(F)cccc3Cl)nc12` are 3.95% and 0.18%.
`Cc1ccc(-n2ccn3c(SCC#N)nnc3c2=O)cc1C`: the Inhibition was 11.84% in the assay on Staphylococcus aureus and -4.03% in the assay with Escherichia coli.
For `O=C(CSc1nnc2c(=O)n(-c3ccccc3)ccn12)N1CCN(c2ccc(F)cc2)CC1` the same measures were 7.73% and -1.4%.
For `CCc1cccc(NC(=O)Cn2nc3c(Sc4ccc(C)cc4C)nccn3c2=O)c1` the same measures were -6.82% and -19.78%.
Take `Cc1cccc(N(CC(=O)OC(C)(C)C)S(=O)(=O)c2cccn3c(C)nnc23)c1`: the results for the Inhibition with Staphylococcus aureus and in the assay on Escherichia coli were 5.88% and -7.68%, respectively.
For `Cc1ccc(NC(=O)CSc2nc3ccccc3n3c(C)nnc23)c(Br)c1` the same measures were 15.19% and -2.51%.
The corresponding values for `CC1CCCN(c2nccn3c(=O)n(CC(=O)Nc4ccc(F)cc4F)nc23)C1` (centres undefined) are -0.93% and -3.03%.
Consider `CCOc1ccc(C(=O)Cn2nc3n(Cc4ccccc4OC)c(=O)c4sccc4n3c2=O)cc1`, for which the Inhibition is reported as -7.18% in the assay with Staphylococcus aureus and -6.25% in the assay with Escherichia coli.
The corresponding values for `Cn1c(=O)c2sccc2n2c(=O)n(Cc3ccc(Cl)cc3)nc12` are 3.13% and -4.41%.
For `O=C(Cn1nc2ccc(Sc3ccccc3)nn2c1=O)Nc1ccc(Cl)cc1` the same measures were 14.57% and 0.83%.
For `COc1cccc(Oc2nccn3c(=O)n(CC(=O)Nc4ccc5c(c4)OCO5)nc23)c1` the same measures were 9.63% and -4.07%.
